According to ChEMBL document CHEMBL3433997, “St. Jude Leishmania screening dataset” (2016):

Experiments:
Format in all cases: functional
[1] = target: Solute carrier family 2, facilitated glucose transporter member 1 (Homo sapiens) (UniProt P11166); assay: ST_JUDE_LEISH: Cytotoxicity at 2uM final concentration against transgenic Leishmania Mexicana promastigotes LmGLUT1 that are glucose transport deficient and complemented with the human glucose transporter GLUT1. Activity is measured by DNA content using SYBR green in vitro
[2] = target: Hexose transporter 1 (Plasmodium falciparum) (UniProt O97467); assay: ST_JUDE_LEISH: Cytotoxicity at 2uM final concentration against transgenic Leishmania Mexicana promastigotes LmPfHT that are glucose transport deficient and complemented with the Plasmodium falciparum hexose transporter. Activity is measured by DNA content using SYBR green in vitro
[3] = target: Glucose transporter (Leishmania mexicana) (UniProt O61059); assay: ST_JUDE_LEISH: Cytotoxicity at 2uM final concentration against transgenic Leishmania Mexicana promastigotes LmGT2 that are glucose transport deficient and complemented with the L. Mexicana glucose transporter 2. Activity is measured by DNA content using SYBR green in vitro

Sequence of Solute carrier family 2, facilitated glucose transporter member 1 (Homo sapiens) (P11166 whole entry): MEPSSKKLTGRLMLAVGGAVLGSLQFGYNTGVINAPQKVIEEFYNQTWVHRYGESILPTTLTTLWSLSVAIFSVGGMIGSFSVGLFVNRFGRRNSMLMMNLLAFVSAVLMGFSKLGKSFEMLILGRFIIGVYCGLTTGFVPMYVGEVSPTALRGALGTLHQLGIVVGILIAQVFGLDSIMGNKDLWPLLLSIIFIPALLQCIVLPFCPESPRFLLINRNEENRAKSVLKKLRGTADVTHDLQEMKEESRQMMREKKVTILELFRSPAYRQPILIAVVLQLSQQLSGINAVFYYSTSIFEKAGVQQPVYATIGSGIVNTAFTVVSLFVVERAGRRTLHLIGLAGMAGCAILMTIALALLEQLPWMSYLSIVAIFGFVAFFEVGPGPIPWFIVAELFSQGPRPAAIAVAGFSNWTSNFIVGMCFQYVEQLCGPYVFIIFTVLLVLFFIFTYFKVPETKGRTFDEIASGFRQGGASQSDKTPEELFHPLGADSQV

Compound	inhibition [1] [%]	inhibition [2] [%]	inhibition [3] [%]
O=C(Nc1ccc(Oc2ccc(OC(F)(F)F)cc2)cc1)c1ccco1	2.92	1.49	-0.53
CC(C)c1ccc(CN2CCC(CNC(=O)c3cc(-c4cccc(Cl)c4)cs3)C2)cc1 (stereo not drawn)	1.24	3.19	-0.24
CC(Cc1ccc(CNC(=O)NCc2ccc(CC(C)NCCc3cccc(Cl)c3)cc2)cc1)NCCc1cccc(Cl)c1 (stereo not drawn)	82.9	79	18.9
c1cc(-c2ccc(CN3CCCCC3)cc2)cc(-c2nc3ccccc3[nH]2)c1	1.85	0.49	0.96
CCCCCCCOc1ccc(NC(=O)Nc2ccc(Cn3ncc(N4CCCNCC4)c(Cl)c3=O)cc2)cc1	-2.91	-0.57	-1.59
CCCc1cc(OC)c(CC2c3cc(O)c(Cl)cc3CCN2C)cc1OC (stereo not drawn)	9.73	7.17	14.9
O=C(Nc1ccc(O)c(-c2nc3ccccc3[nH]2)c1)c1ccc([N+](=O)[O-])cc1	-2.13	-0.21	1.31
CCCC1N=C(N)N=C(N)N1c1ccccc1 (stereo not drawn)	2.1	-1.28	0.53
CCN(CC)CCCC(C)Nc1c2ccccc2nc2ccc3ccccc3c12 (stereo not drawn)	1.95	2.89	2.22
O=C(NC1CCN(Cc2ccccc2)CC1)c1ccc(-c2nc3cc(Cl)c(Cl)cc3[nH]2)c(F)c1	10.3	9.26	9.86
O=C(Nc1ccc(Cl)cc1)c1cc(Cl)ccc1NC(=O)C1(c2ccc(Cl)cc2)CCCC1	-0.07	2.74	1.43
Cc1ccc(Nc2nccc(NCC(O)c3cccc(C)c3)n2)cc1 (stereo not drawn)	5.47	4.73	3.22
COc1cc(NC2CCCC(NCc3cn(S(=O)(=O)c4ccccc4)c4ccccc34)C2)nc2ccccc12 (stereo not drawn)	1.09	2.28	2.67
CC(C)c1ccc(NC(=O)NCC2CCCN(CCCCCNC(=O)/C=C/c3ccc(Cl)c(Cl)c3)C2)cc1 (stereo not drawn)	2.73	1.74	2.62
COc1ccccc1C1CCN(C2CCC(NC(=O)c3cc4ccccc4[nH]3)CC2)CC1 (stereo not drawn)	-0.02	-0.24	2.29
Cc1cnc(NCCc2ccc(F)cc2)nc1N[C@@H](CC(C)C)C(=O)Nc1ccccc1	5.17	4.05	4.26
COC(=O)c1sc2ccccc2c1NC(=O)c1ccc(C)c(C)c1	5.3	4.87	5.56
CCOC(=O)C1=C(C)NC2=C(C(=O)CC(C)(C)C2)C1c1ccc(Cl)cc1 (stereo not drawn)	-1.57	0.77	0.29
O=C(Nc1cccc(-c2cccc(-c3nc4ccccc4[nH]3)c2)c1)Nc1ccc(F)c(F)c1F	2.74	4.36	3.88
COc1c(F)ccc2ncc(Cl)c(CCN3CCC(NCc4ccc5c(n4)NC(=O)CS5)CC3)c12	6.45	6.77	-2.91
O=C(Cc1cccc(Cl)c1)N1CCc2cc3nccc(N4CCN5CCC[C@H]5C4)c3cc21	3.68	2.69	4.38
c1ccc(CNc2nc(NCCc3c[nH]cn3)nc(N3CCCC4CCCCC43)n2)cc1 (stereo not drawn)	-1.84	-0.22	-1.46
Oc1ccc(CCNc2nc(NCCCOc3cccc(CN4CCCCC4)c3Cl)nc(N3CCNCC3)n2)cc1	3.62	1.93	3.74
COc1cc(OC)cc(-c2nn(-c3ccc([N+](=O)[O-])cc3C#N)c(=S)n2Cc2ccco2)c1	0.03	-1.55	4.15

Compound	inhibition [1] [%]	inhibition [2] [%]	inhibition [3] [%]
Cc1cc(NC(=O)Nc2ccc3ccn(C)c3c2)c2ccccc2n1	13	10.7	8.87
COc1ccc(NC(=O)/C=C/c2cc(Br)ccc2F)cc1OCCN(C(C)C)C(C)C	0.52	0.38	0.14
COc1ccccc1CCNc1nc(C)cc(N[C@@H](CC(C)C)C(=O)NCCc2ccccc2)n1	2.53	5.72	2.57
O=C(/C=C/c1ccc(Cl)c(Cl)c1)N1CCC(CCN2CCC(c3c[nH]c4ccccc34)CC2)CC1	-0.41	0.94	0.41
O=C(Nc1cccc(CN2CCCN(Cc3ccsc3)CC2)c1)c1ccc(-c2ccccc2)cc1	2.55	3.01	1.6
CC(C)CN1CCCN(Cc2cccc(NC(=O)c3cc4ccccc4s3)c2)CC1	-0.04	-0.28	-5.16
CCOC(=O)c1ccc(Nc2cc(Nc3ccc(C(=O)OCC)cc3)nc(C)n2)cc1	7.7	35.2	3.24
Cc1ccc(C)c(-n2c(SCC(=O)Nc3ccc(C(N)=O)cc3)nnc2-c2cccc(Cl)c2)c1	11.3	11.6	10.4
O=C(Cn1cc(C=C2SC(=NC3CCCC3)N(C3CCCC3)C2=O)c2ccccc21)N1CCCC1	4.24	1.46	0.81
CC(C)[C@@H](NC(=O)NC1CCC(CCN2C3CCC2CC(OC(=O)C(CO)c2ccccc2)C3)CC1)C(O)(c1ccccc1)c1ccccc1 (stereo partly drawn)	8.23	8.36	4.86
O=C(Nc1ccc(OC2CCN(Cc3ccccc3)C2)c(Cl)c1)c1cccs1 (stereo not drawn)	1.18	1.06	1.66
Fc1cccc(COc2ccc(Nc3ncnc4sc(C#CCNC5CCC5)cc34)cc2Cl)c1	6.7	5.05	2.46
CN(C)CCN(C)Cc1ccc(-c2cccc(-c3nc4ccccc4[nH]3)c2)cc1	-0.63	1.04	0
c1ccc(-c2cccc(-c3ccccn3)n2)nc1	3.92	2.46	2.49
O=C(Nc1cc(F)c(F)c(-c2cccnc2)c1)N1CCc2cc(Cl)c(Cl)cc21	0.67	-1.8	-0.31
N#Cc1ccccc1C(=O)N(Cc1cncn1Cc1cccc(F)c1)CC1CC1	6.38	10.2	8.88
CN(c1ccccc1C(=O)Nc1ccccc1Oc1ccccc1)S(=O)(=O)c1ccccc1	0.02	0.41	5.08
COc1ccc(-c2cccc(NC(=O)c3ccc(C#N)cc3)c2)cc1CN1CCCN(C)CC1	3.34	2.59	0.9
O=C(Nc1ccc(Cl)c(Cl)c1)N(Cc1ccccc1Br)C1CCNCC1	0.5	3.45	0.68
O=C(N[C@H]1CCN(Cc2ccc(OCCCN3CCCCC3)cc2)C1)c1cc(Cl)cc(Cl)c1	1.71	7.28	2.29
O=C(/C=C/c1ccc(Cl)cc1Cl)N1CCC(CCN2CCC(c3c[nH]c4ccccc34)CC2)CC1	3.54	4.28	5.09
CN1CCN(c2ccc(Nc3c(C(N)=O)cnc4cc(-c5ccoc5)ccc34)cc2)CC1	15.1	24.6	3.57
COc1ccc(CCN(C)CCCCNC(=O)c2ccc(NC(=O)c3ccc(Cl)cc3)cc2)c(OC)c1	1.64	2.15	2.45
O=C1OC(c2cc3ccccc3n2S(=O)(=O)c2ccccc2)(c2cc3ccccc3n2S(=O)(=O)c2ccccc2)c2ccccc21	1.65	1.8	2.01

Compound	inhibition [1] [%]	inhibition [2] [%]	inhibition [3] [%]
Cc1cc(NCCC(=O)NCCOc2ccccc2)nc(NCCOc2ccccc2)n1	3.09	-0.07	0.08
Clc1ccc(OCc2ccccc2)c(-c2nc(-c3nc4ncc(Br)cc4[nH]3)cs2)c1	4.08	4.1	1.99
Cc1[nH]c(C)c(-c2ccc(Nc3ccc(C(F)(F)F)cn3)cc2)c(=O)c1Br	2.7	5.96	3.17
CCN(CCCN1CCCCC1)c1cc(C)nc(Nc2ccc(C)cc2C)n1	1.88	1.53	2.76
N#Cc1ccc(-c2ccc(C(=O)Nc3ccc4c(c3)CCN(C3CCC3)CC4)nc2)cc1	3.57	3.06	2.04
CCN(CC)/C(=N/C(=N)Nc1ccc(Br)cc1)NCCCCCCN/C(=N\C(=N)Nc1ccc(Br)cc1)N(CC)CC	-1.08	0.19	-0.11
Cc1cccc2nc(-c3ccc(-c4cccc(NC(=O)NCc5cccc(F)c5)c4)s3)[nH]c12	-1.66	-0.47	-1.14
COc1cc(C)c(NC(=O)c2cccc3c(=O)c(C)c(-c4ccccc4)oc23)cc1OC	6.49	-0.38	-1.52
CCCCCCCCCN1CC[C@@H](CCCc2ccnc3ccc(O)cc23)[C@@H](CC)C1	-2.45	-2.37	-1.91
Cc1ccc(CNC(=O)[C@H](CC(C)C)Nc2cc(C)nc(NCc3ccccc3C)n2)cc1	4.3	4.62	3.14
O=C(NC(c1ccccc1)c1ccccc1)C(c1cc2ccccc2o1)N1CCN(C(c2ccccc2)c2ccccc2)CC1 (stereo not drawn)	4.42	2.92	0.24
CC(=O)c1ccc(NC(=O)CSc2nc(-c3ccccc3Cl)ns2)cc1	2.79	10.3	9.72
O=C(NCCN1CCOCC1)c1ccc(-c2ccc(CNCCCc3ccccc3)cc2)nc1	-1.5	-3	-0.47
CN1CCCN(Cc2ccc(-c3ccc(NC(=O)c4cccc(Cl)c4)cc3)cc2)CC1	0.35	-1.66	-0.18
Cc1nccc2c(NC(=O)N[C@@H]3CCN(c4ncc(C(F)(F)F)cc4Br)C3)cccc12	1.06	1.71	0.74
Cn1cccc1C(=O)C(=O)Nc1ccc(-c2ccc(-c3nc4cc(F)ccc4[nH]3)cc2)cc1	8.15	-0.07	-0.45
O=C(Nc1ccc(Cl)cc1)OCCn1nnnc1C(c1ccc(Cl)cc1)N1CCOCC1 (stereo not drawn)	2.79	0.7	2.38
CC(C)(C)NCCN(Cc1ccc(-c2ccc(C(F)(F)F)cc2)cc1)C(=O)Cn1c(CCc2cccc(F)c2F)nc(=O)c2ccccc21	3	5	1.15
COc1cc(C)nc2ccc(NC(=O)Nc3ccc4nc(C)cc(OC)c4c3)cc12	8.47	6.65	8.59
COc1ccc2nccc([C@@H](O)CN3CCC(NC(=O)Cc4cccc5c(Br)cccc45)CC3)c2c1	14.1	9.54	10.9
COc1ccc(-c2cc3nc4c(c(NCCCn5ccnc5)n3n2)CCCC4)cc1	1.31	1.92	2.25
CCN1CCC(NCc2ccc(-c3ccc(Cl)cc3)cc2)CC1	23.6	11	7.91
O=[N+]([O-])c1cccc(CNCC2CCN(CCc3ccccc3)CC2)c1	2.35	1.86	2.16
